This note sets out measurements from paper PMC5540273 (PLoS ONE, 2017).
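Note: KINOMEscan kinase panel screen.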

This assay deals with CLK3. Conditions: concentration: 1 μM, replicates: in singlicate; n = 1.
For the compound `O=C(NC1CCN(c2ccnc(Nc3ccc(F)cc3)n2)C1)c1cc2ccccc2s1` (stereo not drawn) [GSK1379716], the “%Inh” value is 14%.
The figure for `COc1cc2c(cc1OCCN1CCNCC1)ncc1c3ccc(C#N)cc3[nH]c21` is 27%; for `COc1cc(Nc2nccc(N3CCC(NC(=O)Nc4cccc(C(C)=O)c4)C3)n2)cc(OC)c1OC` (stereo not drawn) [GSK1379753] it is 11%.
Next, `O=C(Nc1cccc(-c2nn3ccccc3c2-c2ccnc(Nc3cccc(C(F)(F)F)c3)n2)c1)c1c(F)cccc1F` [GSK292658]: 0%; `CN(c1ccc(NC(=O)Nc2cc(C(F)(F)F)ccc2F)cc1)c1ccnc(Nc2ccc(S(N)(=O)=O)cc2)n1` [GW809893]: 0%; `Cc1cccc(NC(=O)Nc2ccc(Oc3ncnc4ccn(C)c34)cc2)c1`: 0%.
Next, `Cl.c1ccc(-c2ccc3c(Nc4ccc5[nH]ccc5c4)ccnc3c2)nc1` [GW440138]: 8%.
As for `CN1CCN(CCCNc2nccc(-c3c(-c4ccc(F)cc4)nn4cc(C(F)(F)F)ccc34)n2)CC1` [GW621581], the “%Inh” value worked out at 0%.
The figure for `C[C@@H](Oc1cc(-n2cnc3cc(-c4ccnc(NCCS(C)(=O)=O)c4)ccc32)sc1C(N)=O)c1ccccc1Cl` [GSK907232] is 32%.
In the case of `Cc1cccc(Nc2nc(N[C@H]3CCNC3)ncc2C(N)=O)c1.Cl` [GSK2197149], the “%Inh” value is 37%.
Next, `CCc1ccc(-c2ccc3c(c2)-c2c(cnn2C)S(=O)(=O)N3C)cc1`: 0%.
Turning to `COc1cc(Nc2ncc3c(C)nc(-c4cc5ccccc5[nH]4)n3n2)cc(OC)c1OC` [GW869516], the “%Inh” value was 36%.
Turning to `Cc1ccc(S(=O)(=O)Nc2ccc(Nc3nccc(Nc4cccc5[nH]ncc45)n3)cc2)cc1` [GSK581271], the “%Inh” value worked out at 13%.
Next, `COc1ccc(Nc2nccc(NCCNC(=O)c3cc4ccccc4s3)n2)cc1` [GSK1379896]: 0%; `CN1CCN(Cc2cccc(-c3ccc4c(Nc5ccc(Oc6ccccc6)cc5)ccnc4c3)c2)CC1` [GW578342]: 0%; `COc1ccc(Nc2nccc(N3CCC(NC(=O)Nc4cccc(OC)c4)C3)n2)cc1` (stereo not drawn) [GSK1379742]: 39%.
As for `O=C(Nc1n[nH]c2cc(-c3ccoc3)ccc12)C1CC1` [SB-738481], the “%Inh” value turned out to be 13%.
The figure for `Nc1ncnc2c1nc(-c1ccccc1)n2-c1ccccc1` [SKF-97293] is 25%; for `COc1ccc(CNC(=O)NC2CCN(c3ccnc(Nc4ccc(F)cc4)n3)CC2)cc1` [GSK1379788] it is 11%; for `Cc1occc1-c1ncc(OC[C@@H](N)Cc2c[nH]c3ccccc23)cc1-c1ccc2[nH]nc(C)c2c1.O=C(O)C(F)(F)F` [GSK682037] it is 25%.
The figure for `c1ccc(-c2n[nH]cc2Nc2ccnc3ccccc23)nc1` [GW694077] is 25%; for `O=C(Nc1cccc(-c2nn3ncccc3c2-c2ccnc(Nc3ccccc3)n2)c1)c1c(F)cccc1F` [GSK198271] it is 25%.
The figure for `Nc1n[nH]c2cnc(-c3ccccc3)cc12` [SB-642124] is 20%; for `CC(=O)Nc1nc2cnc(Nc3cc(NC(=O)c4cccc(C5(C#N)CC5)c4Cl)ccc3C)nc2s1` it is 0%.
`O=C(Nc1n[nH]c2nc(-c3ccc(O)cc3)ccc12)C1CC1` [SB-710363]: the “%Inh” value is given as 10%.
On to `Cn1cc(-c2[nH]c3cc(NC(=O)[C@H](N)C4CCCCC4)cc4c3c2C=NNC4=O)cn1`, for which the “%Inh” value came out at 13%.
The figure for `O=C(Nc1cccc(-c2nn3ccccc3c2-c2ccnc(Nc3cccc(F)c3)n2)c1)c1c(F)ccc(F)c1Cl` [GSK357952] is 0%; for `O=C(Nc1ccccc1F)NC1CCN(c2ccnc(Nc3ccc(F)cc3)n2)CC1` [GSK1379800] it is 0%.
Next, `CSc1cccc2c(-c3ccncn3)c(-c3ccc(F)cc3)nn12` [GW514786]: 11%; `COc1ccc(-c2coc3ccc(-c4nnc(SCc5ccc(OC)c(C(F)(F)F)c5)o4)cc23)cc1`: 0%.
